Where “and” joins values, the source holds several entries; their conditions need not be identical. Identical values can stand only once. Inconclusive results are not listed. Entries that show only a call come without a potency. The source holds several records for some structures; these can differ, active in one and inactive in another. Calls of active or inactive are those of the source. The call rests on the fitted dose curve; in most records, active means well fitted activation curve with a large enough effect in the repeat runs; inconclusive means weak or mixed curves; inactive means flat fitted curve, though single readings scatter.

From PubChem BioAssay (Tox21) come the findings set out here.
Potency means the concentration at half of the fitted maximal effect.

The nature of the assay: A CellTox Green Cytotoxicity Assay to monitor cytotoxicity in HepG2 cells - 24 hour (AID 1224878). Further: nearly all actives have a fitted effect of over 45% in size. Conditions: CellTox Green fluorescence; series mostly up to 76.8 µM; cytotoxicity: at the top concentration. An excerpt:
National Center for Advancing Translational Sciences [NCATS]
NIH Chemical Genomics Center [NCGC]
U.S. Environmental Protection Agency [EPA]
National Institutes of Environmental Health Sciences [NIEHS]
National Toxicology Program [NTP]
Cell-based models are critical for drug discovery. Determining the natural cytotoxic effects resulting from test compounds is an essential research activity. A CellTox Green Cytotoxicity Assay to monitor cytotoxicity in real time of continues cell culture during 40 hours of the compound treatment was used to screen Tox21 10K library compounds in HepG2 cells. CellTox Green Cytotoxicity Assay is a nonlytic, homogeneous, biofluorescent method to measure cytotoxicity in cell culture after experimental manipulation. The assay system uses a proprietary asymmetric cyanine dye that is excluded from viable cells but preferentially stains the dead cell's DNA. […] Viable cells produce no appreciable increases in fluorescence. Therefore, the fluorescence signal produced by the binding interaction with dead cell DNA is proportional to cytotoxicity.
The mixture of HepG2 cell suspension and reagents were dispensed at 600cells/6 ul/well in 1536-well tissue culture treated black solid bottom plates using a Multidrop dispenser. After the assay plates were incubated at a 37 C/5% CO2 incubator for 5 hours, 23 nL of compounds dissolved in DMSO, positive and negative controls was transferred to the assay plate by a pintool work station. The plates were incubated at 37 C for 40 hours. The fluorescence intensity were measured at 0h, 8h, 16h, 24h, 32h and 40h time points using ViewLux plate reader during compound treatment.
With `Clc1ccc(C(Cl)(Cl)Cl)cc1`, the Potency result is “inactive”.

For the compound `ClC(Cl)(Cl)c1ccccc1`, the Potency result was “inactive”.

Take `S=c1[nH]c2ccccc2[nH]1`: the Potency result is “inactive and 21.9 µM (active)”.

In the case of `CCCCOC(=O)COC(=O)c1ccccc1C(=O)OCCCC`, the Potency entry was “inactive”.

`CNC(=S)S`: the Potency entry is “inactive”.

With `CCCCCCCCCC(CC)c1ccc(S(=O)(=O)O)cc1` (stereo not given), the Potency was 54.9 µM (active) and 21.3 µM (active) and 38.9 µM (active).

For `CSc1nc(NC(C)C)nc(NC(C)C)n1`, the Potency result is “inactive”.

Turning to `O=C1Nc2ccc(Cl)cc2C(c2ccccc2)=NC1O` (stereo not given), the Potency result was “inactive”.

On to `CCCCCCCC[N+](C)(CCCCCCCC)CCCCCCCC`, for which the Potency is 9.75 µM (active) and 19.5 µM (active) and 15.5 µM (active).

Regarding `CC(C)=CC1C(C(=O)OCc2cccc(Oc3ccccc3)c2)C1(C)C` (stereo not given), the Potency result is “inactive”.

With `CC(C)(c1ccccc1)c1ccc(O)c(C(C)(C)c2ccccc2)c1`, the Potency was 48.5 µM (active) and 43.6 µM (active).

As for `ClC(Cl)(Cl)Br`, the Potency entry was “inactive”.

In the case of `O=[N+]([O-])c1ccc(Nc2ccccc2)cc1`, the Potency entry is “inactive”.

Take `O=[N+]([O-])c1ccc(Cl)c([N+](=O)[O-])c1`: the Potency is 35.2 µM (active) and 49 µM (active).

As to `CCC/C=N/O`, the Potency result is “inactive”.

In the case of `CCOC(=O)c1ccccc1N`, the Potency entry is “inactive and 49 µM (active)”.

`CNC(=O)Oc1cccc2c1OC(C)(C)C2`: the Potency entry is “inactive”.

Turning to `N#Cc1nn(-c2c(Cl)cc(C(F)(F)F)cc2Cl)c(N)c1S(=O)C(F)(F)F` (stereo not given), the Potency entry was “inactive”.

`C[N+](C)(C)C`: the Potency result is “inactive”.

As to `Nc1ccc([N+](=O)[O-])cc1N`, the Potency result was “inactive”.

On to `O=C(O)CF`, for which the Potency result is “inactive and 19.5 µM (active)”.

In the case of `N#CC(c1ccccc1)c1ccccc1`, the Potency entry was “inactive”.

Take `N#Cc1c(Cl)c(Cl)c(Cl)c(C#N)c1Cl`: the Potency is 24.1 µM (active) and 3.09 µM (active).

Turning to `c1ccc2c(c1)Nc1ccccc1S2`, the Potency entry is “inactive”.

As to `ClC(Cl)=C(Cl)C(Cl)=C(Cl)Cl`, the Potency entry was “inactive”.

With `NC(=O)CN1CCCC1=O`, the Potency result was “inactive”.

Turning to `Brc1ccc(Br)cc1`, the Potency result was “inactive”.

In the case of `Cc1ccc(N=CN(C)C=Nc2ccc(C)cc2C)c(C)c1`, the Potency is 43.6 µM (active) and inactive.

Turning to `CC1(C)C(C(=O)OC(C#N)c2cccc(Oc3ccccc3)c2)C1(C)C` (stereo not given), the Potency entry was “inactive”.

`CC(C)(c1ccc(OCC2CO2)cc1)c1ccc(OCC2CO2)cc1` (stereo not given): the Potency result was “inactive”.

Consider `CCOP(=O)(O)OCC` (tested in a mixture with another compound), for which the Potency result is “inactive and 43.3 µM (active)”.

On to `C[N+](C)(C)CC(=O)O`, for which the Potency result was “inactive”.

As for `CN(C)P(=O)(N(C)C)N(C)C`, the “cytotoxicity” value is -4.23% (inactive).

As for `Cn1c(-c2ccccc2)cc(-c2ccccc2)[n+]1C`, the Potency result is “inactive”.

Take `N#CCCCCC#N`: the Potency result was “inactive”.

For the compound `CCOP(=O)(OCC)OCC`, the “cytotoxicity” value is -3.6% (inactive).

Take `CCCCCCCCCCCCCl`: the Potency result is “inactive and 12.3 µM (active)”.

As to `CC(C)(c1ccccc1)c1ccc(O)cc1`, the Potency is 48.6 µM (active) and 21.9 µM (active).

Turning to `COP(=S)(OC)Oc1ccc(S(=O)(=O)N(C)C)cc1`, the Potency result was “inactive”.

For the compound `C=CC(Cl)CCl` (stereo not given), the “cytotoxicity” value was -10.9% (inactive).
